PubChem BioAssay
Values joined by “and” are separate entries in the source; they are usually repeats but may differ in a detail not shown here. Identical values can stand only once. Active and inactive are the calls of the source. Unless noted, no rule for the calls is given here.

Legend:
[1] = compound effects on lung adenocarcinoma cell viability – A549, calcein-AM fluorescence, 48 h, basal, profiling panel (AID 1162); details: higher = more signal; also: test concentration not given here
[2] = compound effects on differentiated 3T3-L1 adipocyte viability – cell-based, 3T3-L1 adipocytes, calcein-AM fluorescence, 48 h, basal, profiling panel (AID 1163); details: 3T3-L1 adipocytes viability, higher = more signal; also: test concentration not given here
[3] = compound effects on hepatocellular carcinoma cell viability – HepG2, calcein-AM fluorescence, 48 h, basal, profiling panel (AID 1164); details: higher = more signal; also: test concentration not given here
[4] = compound effects on multiple myeloma cell viability – MM1S, calcein-AM fluorescence, 48 h, basal, profiling panel (AID 1165); details: higher = more signal;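 also: viability of MM1S multiple myeloma cells under basal unstimulated conditions; test concentration not given here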
[5] = calcein-AM signal in unstimulated myeloma cells – cell-based, calcein-AM fluorescence, 48 h, PK04 Diversity Set, profiling panel (AID 1166); details: RPMI8226 myeloma viability, higher = more signal;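 also: cells grown under basal conditions without added stimulus; test concentration not given here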
[6] = JC-1 mitochondrial signal, unstimulated HepG2 cells – cell-based, JC-1 fluorescence, 24 h, 100 nL compound, profiling panel (AID 1167); details: HepG2 mitochondrial potential, higher = more signal; also: test concentration not given here
[7] = JC-1 mitochondrial signal, unstimulated adipocytes – cell-based, JC-1 fluorescence, 3T3-L1 adipocytes, 24 h, 100 nL compound, profiling panel (AID 1168); details: JC-1 mitochondrial fluorescence, higher = more signal, called active from +8 up or from −8 down; also: test concentration not given here
[8] = JC-1 mitochondrial signal, unstimulated myeloma cells – cell-based, JC-1 fluorescence, RPMI8226, 24 h, 100 nL compound, profiling panel (AID 1169); details: JC-1 mitochondrial potential fluorescence, higher = more signal; also: test concentration not given here
[9] = JC-1 mitochondrial signal, unstimulated MM1S myeloma – cell-based, JC-1 fluorescence, 24 h, 100 nL compound, profiling panel (AID 1170); details: MM1S mitochondrial potential, higher = more signal; also: test concentration not given here
[10] = resazurin metabolic signal in A549 cells – cell-based, resazurin fluorescence, 24 h, PK04 Diversity Set, profiling panel (AID 1171); details: A549 viability, higher = more signal, called active from +8 up or from −8 down; also: test concentration not given here
[11] = resazurin metabolic signal in HepG2 cells – cell-based, resazurin fluorescence, 24 h, PK04 Diversity Set, profiling panel (AID 1172); details: HepG2 viability, higher = more signal; also: test concentration not given here
[12] = budding yeast growth changes without added modifier – OD600, strain BY4716, 24 h, basal condition, primary screen (AID 1173); details: S. cerevisiae BY4716 growth, OD600, 24 h; higher = more signal, called active from +8 up or from −8 down
[13] = viability profiling in MM1S myeloma cells – cell-based, resazurin fluorescence, basal, 24 h, PK04 Diversity Set, profiling panel (AID 1174); details: higher = more signal, called active from +8 up or from −8 down; also: test concentration not given here
[14] = biological target: Dihydroorotate dehydrogenase (quinone), mitochondrial (Plasmodium falciparum (isolate 3D7)) (UniProt Q08210); test: inhibition of P. falciparum DHODH – biochemical, C-terminal His tag, absorbance 600 nm, primary screen (AID 1175); details: PfDHODH enzyme, DCIP absorbance 600 nm; higher = more signal, called active from +8 up or from −8 down;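 also: recombinant parasite enzyme with a five histidine tag at its C terminus; test concentration not given here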
Chain of Dihydroorotate dehydrogenase (quinone), mitochondrial (Plasmodium falciparum (isolate 3D7)) (Q08210 whole entry, looked up): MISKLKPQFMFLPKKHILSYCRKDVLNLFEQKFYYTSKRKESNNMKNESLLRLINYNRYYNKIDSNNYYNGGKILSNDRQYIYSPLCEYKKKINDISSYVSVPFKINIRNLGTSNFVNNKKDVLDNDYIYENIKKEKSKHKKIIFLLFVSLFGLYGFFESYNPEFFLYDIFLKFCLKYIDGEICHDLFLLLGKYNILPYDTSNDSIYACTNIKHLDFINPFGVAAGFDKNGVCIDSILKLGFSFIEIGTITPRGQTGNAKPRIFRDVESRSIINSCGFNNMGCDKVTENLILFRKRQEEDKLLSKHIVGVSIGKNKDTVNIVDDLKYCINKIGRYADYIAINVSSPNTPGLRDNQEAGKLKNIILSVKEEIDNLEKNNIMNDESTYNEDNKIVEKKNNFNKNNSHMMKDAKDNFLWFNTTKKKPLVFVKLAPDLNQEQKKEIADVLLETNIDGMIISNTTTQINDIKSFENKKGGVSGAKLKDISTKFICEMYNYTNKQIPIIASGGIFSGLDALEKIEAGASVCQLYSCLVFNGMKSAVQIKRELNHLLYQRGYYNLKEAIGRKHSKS

[15] = inhibition of PAO1 biofilm formation – strain PAO1, LB-PBS medium, absorbance 600 nm, primary screen (AID 1176); also: test concentration not given here; details: P. aeruginosa PAO1 growth/biofilm, A600, 12 h; higher = more signal
[16] = growth modulation of vineyard yeast isolate – strain RM11-1a, OD600, basal, 24 h, primary screen (AID 1177);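 also: cultures grown under basal conditions with no added stressor; test concentration not given here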; details: S. cerevisiae RM11-1a growth, OD600, 24 h; higher = more signal, called active from +8 up or from −8 down
[17] = growth of efflux-deficient E. coli DRC39 – strain DRC39, OD650, 24 h, E. coli filamentation inducers, primary screen (AID 1178);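 also: growth measured as culture turbidity by optical density at 650 nm; test concentration not given here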; details: E. coli DRC39 acrAB, higher = more signal, called active from +8 up or from −8 down
[18] = growth of efflux-deficient E. coli DRC39 – strain DRC39, OD650, 48 h, E. coli filamentation inducers, primary screen (AID 1179);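 also: screen aims at cell division blockers that make cells filament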; details: E. coli DRC39 delta-acrAB growth, higher = more signal, called active from +8 up or from −8 down
[19] = viability profiling in RPMI8226 myeloma cells – cell-based, resazurin fluorescence, basal, 24 h, PK04 Diversity Set, profiling panel (AID 1180); details: higher = more signal;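 also: RPMI8826 multiple myeloma cell line at 5000 cells per well; test concentration not given here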
[20] = biological target: E3 ubiquitin-protein ligase XIAP (Homo sapiens) (UniProt P98170); test: small molecules binding XIAP protein – biophysical, small-molecule microarray, fluorescence 635 nm, primary screen (AID 1181); details: higher = more signal;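 also: score merges 667 nm emission and signal to noise over triplicate slides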
Chain of E3 ubiquitin-protein ligase XIAP (Homo sapiens) (P98170 whole entry, looked up): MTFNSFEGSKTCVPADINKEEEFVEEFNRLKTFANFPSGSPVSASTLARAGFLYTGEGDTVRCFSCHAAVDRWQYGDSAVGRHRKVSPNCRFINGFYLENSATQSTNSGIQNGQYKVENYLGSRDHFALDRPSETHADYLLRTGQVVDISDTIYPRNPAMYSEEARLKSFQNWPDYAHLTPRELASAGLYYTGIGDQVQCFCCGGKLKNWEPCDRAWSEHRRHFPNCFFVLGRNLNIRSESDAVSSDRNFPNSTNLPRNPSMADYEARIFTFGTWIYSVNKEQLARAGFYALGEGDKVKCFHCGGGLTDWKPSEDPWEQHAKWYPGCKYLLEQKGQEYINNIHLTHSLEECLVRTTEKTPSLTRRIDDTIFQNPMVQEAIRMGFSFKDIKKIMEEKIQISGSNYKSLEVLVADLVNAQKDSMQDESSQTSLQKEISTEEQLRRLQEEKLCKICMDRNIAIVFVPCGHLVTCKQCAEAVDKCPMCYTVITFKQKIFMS

| SMILES | z-score [1] | z-score [2] | z-score [3] | z-score [4] | z-score [5] | z-score [6] | z-score [7] | z-score [8] | z-score [9] | z-score [10] | z-score [11] | z-score [12] | z-score [13] | composite z-score [14] | z-score [15] | z-score [16] | z-score [17] | z-score [18] | z-score [19] | composite z-score [20] |
| --- | --- | --- | --- | --- | --- | --- | --- | --- | --- | --- | --- | --- | --- | --- | --- | --- | --- | --- | --- | --- |
| CCOC(=O)C[C@H]1[C@H](OC(=O)c2ccccc2-c2ccccc2)[C@@H](NC(=O)Cc2ccc(OC)cc2)c2cc(OCCCO)ccc2N1C(=O)c1ccc2ccccc2n1 | 0.637 and 1.07 | 1.49 and 0.317 | 0.633 and 0.244 | 0.218 and 0.868 | -0.765 and -0.644 | 3.65 and 1.61 | 0.611 (inactive) and 0.669 (inactive) | 0.257 and -0.354 | 0.82 and 0.248 | 1.26 (inactive) and 0.555 (inactive) | 0.528 and 0.85 | -1.31 (inactive) and -0.5 (inactive) | 1.19 (inactive) and 0.644 (inactive) | 0.34 (inactive) and 0.282 (inactive) | 0.456 (inactive) | -0.484 (inactive) and -0.0944 (inactive) | 2.5 (inactive) and 0.544 (inactive) | 1.25 (inactive) and 0.422 (inactive) | -0.0946 and 0.108 | -0.289 and 0.299 |
| C=CCN(CCCCC)C(=O)C(c1cccs1)N(C(=O)/C=C\C(=O)O)c1c(Cl)cccc1CO (stereo not given) | 0.307 and -0.656 | 0.131 and -0.101 | -1.11 and -0.202 | 1.34 and 2.08 | 0.114 and -0.235 | -0.0476 and -0.222 | -0.706 (inactive) and 0.13 (inactive) | 0.1 and 0.992 | 0.0829 and -0.125 | -0.559 (inactive) and 0.0449 (inactive) | -0.939 and -0.559 | -0.69 (inactive) and -0.768 (inactive) | -0.18 (inactive) and -0.317 (inactive) | 0.401 (inactive) and 0.461 (inactive) | -0.0837 (inactive) and -0.677 (inactive) | -0.0138 (inactive) and -0.374 (inactive) | 0.246 (inactive) and 0.0068 (inactive) | 0.425 (inactive) and 0.212 (inactive) | -0.394 and -0.42 | -0.158 and -0.378 |
| CCOC(=O)C[C@H]1[C@H](OC(=O)c2ccccc2-c2ccccc2)[C@@H](NC(=O)Cc2ccc(OC)cc2)c2cc(OCCCO)ccc2N1C(=O)Cc1ccc(OC)cc1 | 0.615 and 0.158 | 1.92 and 0.0868 | -0.0677 and -0.11 | 0.902 and -0.0317 | 0.869 and -0.427 | 3.07 and 0.376 | 0.491 (inactive) and 0.191 (inactive) | 0.846 and -0.309 | 1.46 and 0.00765 | 0.615 (inactive) and 0.786 (inactive) | 1.5 and 0.156 | 0.324 (inactive) and 0.67 (inactive) | 0.783 (inactive) and 0.0875 (inactive) | 1.08 (inactive) and 0.343 (inactive) | 0.531 (inactive) | 0.6 (inactive) and 0.0342 (inactive) | 1.56 (inactive) and -0.539 (inactive) | 0.949 (inactive) and -0.39 (inactive) | 0.844 and 0.125 | 0.202 and -0.188 |
